± gives the standard deviation.
The sequences below were run on MILI (PIWIL2) piRISC loaded with L1MC piRNA (26 nt) (assay: pre-steady-state target cleavage rate (min^-1); guide: L1MC piRNA 5'p-UAACUAAAUACUAUGCAAGCUGUAGG; MIWI and MILI are mouse PIWI proteins and EfPiwi is from a freshwater sponge; tags in brackets are library labels; higher = faster piRNA-guided slicing of the target). Settings: auxiliary factor: none (no GTSF1).
Method in brief: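 A transcribed, DNA-blocked target RNA library […] was incubated at 33 °C for 0–8 or 0–960 min with 1 nM active affinity-purified piRISC carrying one synthetic guide, in HEPES–potassium acetate buffer with or without 500 nM GTSF1 partner protein. Uncleaved targets were then sequenced and normalised to depth and to weakly complementary targets. Data from three trials were pooled, with k3 capped at 0.0001 min^-1, and a burst-and-steady-state fit yielded the pre-steady-state cleavage rate.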
In the case of UCCUCCUACAGCUUGCAUAGUAUUUAGUUUA, the “pre-steady-state target cleavage rate” value is reported as 0.0143 ± 0.0034. In the case of UCCUGGUACACCUUGCAUAGUAUUUAGUAA, the “pre-steady-state target cleavage rate” value is reported as 0.00413 ± 0.0031. In the case of UCCUGCUACAGCAUGCAUUGUAUUUAGUUA, the “pre-steady-state target cleavage rate” value is reported as 0.00734 ± 0.0026. For UCCUGGAUGUCCUUGCAUAUUAUUUAGUUA, the “pre-steady-state target cleavage rate” value was 0.0028 ± 0.0027. In the case of UCCUGGAACAGCUUGCAUAGUAUGUAGUUA, the “pre-steady-state target cleavage rate” value is reported as 0.00343 ± 0.003. In the case of UCCUGGAACAGCUUGCAUACUAUUUAGUUA, the “pre-steady-state target cleavage rate” value is reported as 0.00298 ± 0.0025. With UCCUGGAUGAGCAUUGCAUAGUAUUUAGUUA the “pre-steady-state target cleavage rate” value was 0.0105 ± 0.0025. With UCCUCCUACAGCUUGCAUAGUAUUUAAUUA the “pre-steady-state target cleavage rate” value was 0.00326 ± 0.0027. With UCCUGGAUCUGGUUGCAUAGUAUUUAGUUA the “pre-steady-state target cleavage rate” value was 0.0105 ± 0.0029. UCCUCCUACAGCUUGCAAAGUAUUUACUUA was tested, and the “pre-steady-state target cleavage rate” value was 0.0033 ± 0.0019. With UCCUGGUACACUUGCAUAGUAUUUAGUUA the “pre-steady-state target cleavage rate” value was 0.00665 ± 0.0026. In the case of UCCUCCUACACCUUGCAUAGUAUUUAGUAA, the “pre-steady-state target cleavage rate” value is reported as 0.0033 ± 0.0026. UCCUCCUACAGCUAGCAUAGUAUAUAGUUA was tested, and the “pre-steady-state target cleavage rate” value was 0.00339 ± 0.0026. UCCUGGUACAGCCUUGCAUAGUAUUUAGUUA was tested, and the “pre-steady-state target cleavage rate” value was 0.0147 ± 0.0051. UCCUGCUACACCUUGCAUAGUAUUUAGUUA was tested, and the “pre-steady-state target cleavage rate” value was 0.0087 ± 0.0022. For UCCUGGAUGAGCUUGCAUAGUAUUUAGGUUA, the “pre-steady-state target cleavage rate” value was 0.0044 ± 0.0031. With UCCUCCUACAGCUUGCAUAGUAUCUUAGUUA the “pre-steady-state target cleavage rate” value was 0.00811 ± 0.0026. In the case of UCCUGGAACAGCUUGCAUAGUAUUAUGUUA, the “pre-steady-state target cleavage rate” value is reported as 0.00259 ± 0.0025. UCCUCCUACACUUGCAUAGUAUUUAGUUA was tested, and the “pre-steady-state target cleavage rate” value was 0.00564 ± 0.002. In the case of UCCUGCUUCAGCUUGCAUAGUAUUUAGAUA, the “pre-steady-state target cleavage rate” value is reported as 0.00373 ± 0.002. UCCUCCUACUCCUUGCAUAGUAUUUAGUAA was tested, and the “pre-steady-state target cleavage rate” value was 0.00285 ± 0.0024. With UCCUGCAACAGCUUGCAUUGUAUUUAGUUA the “pre-steady-state target cleavage rate” value was 0.0076 ± 0.0027. In the case of UCCUGGAUGUGUUUGCAUAGUAUUUAGUUA, the “pre-steady-state target cleavage rate” value is reported as 0.00817 ± 0.0033. With UCCUCCUACAGCUUGCAUGGUAUUUAGUUA the “pre-steady-state target cleavage rate” value was 0.00982 ± 0.003. UCCUCCUUCAGCUUGCAUAGUAAUUAGUUA was tested, and the “pre-steady-state target cleavage rate” value was 0.00503 ± 0.002. In the case of UCCUGGAACAGCCUUGCAUAGUAUUUAGUUA, the “pre-steady-state target cleavage rate” value is reported as 0.00974 ± 0.003. For UCCUGGUAGAGCUUGCAUAGUAAUUAGUUA, the “pre-steady-state target cleavage rate” value was 0.00729 ± 0.0024. For UCCUGGUAUCAGCUUGCAUAGUAUUUAGUUA, the “pre-steady-state target cleavage rate” value was 0.0221 ± 0.0059. UCCUCCUACAGGUUGCAUAGUAUAUAGUUA was tested, and the “pre-steady-state target cleavage rate” value was 0.00587 ± 0.0019. In the case of UCCUGCUACAGGAAGCAUAGUAUUUAGUAA, the “pre-steady-state target cleavage rate” value is reported as 0.00762 ± 0.0022. In the case of UCCUGGAACACCUUGCAUUGUAUUUAGUUA, the “pre-steady-state target cleavage rate” value is reported as 0.00474 ± 0.0027. UCCUCCAACAGGUUGCAUAGUAUUUAGUUA was tested, and the “pre-steady-state target cleavage rate” value was 0.00862 ± 0.0019. In the case of UCCUGCUACAGCUUGCAUAGUGAUUUAGUUA, the “pre-steady-state target cleavage rate” value is reported as 0.00369 ± 0.0028. In the case of UCCUGGAUGUGGCUUGCAUAGUAUUUAGUUA, the “pre-steady-state target cleavage rate” value is reported as 0.0089 ± 0.0042. In the case of UCCUGGAACUGCUUGCUUAGUAUUUAGUUA, the “pre-steady-state target cleavage rate” value is reported as 0.0116 ± 0.0026. In the case of UCCUGGUACAGCUUGCAUAAUAUUUAGUUA, the “pre-steady-state target cleavage rate” value is reported as 0.0064 ± 0.0032. In the case of UCCUGCUACAGCUUGCUUUGUAUUUAGUUA, the “pre-steady-state target cleavage rate” value is reported as 0.00494 ± 0.0021. For UCCUCCUACGGCUUGCAUAGUAUUUAGUUA, the “pre-steady-state target cleavage rate” value was 0.0137 ± 0.004. UCCUCCUACACCUUGCAUAGUAUAUAGUUA was tested, and the “pre-steady-state target cleavage rate” value was 0.00295 ± 0.0027.
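Note: 1 nM active piRISC with 0.1 nM target library at 33 °C single turnover.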
